Reference: PMC4336329 (PLoS ONE, 2015)
In all, about 310,000 compounds went through this assay and about 14,000 (4.5%) showed an effect of 50% or more. The effect is printed as a negative number. This is one part of a sample in which strong results are shown more often than they occur.

The compounds below were run against human ether-à-go-go-related gene (hERG) potassium channel (human, UniProt Q12809) (assay: primary screen, population patch clamp on CHO cells stably expressing hERG; higher = less effect of the substance).
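Also: peak tail current of the secondary pulse compared with the same well before compound.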

human ether-à-go-go-related gene (hERG) potassium channel, sequence (Q12809 whole entry, looked up): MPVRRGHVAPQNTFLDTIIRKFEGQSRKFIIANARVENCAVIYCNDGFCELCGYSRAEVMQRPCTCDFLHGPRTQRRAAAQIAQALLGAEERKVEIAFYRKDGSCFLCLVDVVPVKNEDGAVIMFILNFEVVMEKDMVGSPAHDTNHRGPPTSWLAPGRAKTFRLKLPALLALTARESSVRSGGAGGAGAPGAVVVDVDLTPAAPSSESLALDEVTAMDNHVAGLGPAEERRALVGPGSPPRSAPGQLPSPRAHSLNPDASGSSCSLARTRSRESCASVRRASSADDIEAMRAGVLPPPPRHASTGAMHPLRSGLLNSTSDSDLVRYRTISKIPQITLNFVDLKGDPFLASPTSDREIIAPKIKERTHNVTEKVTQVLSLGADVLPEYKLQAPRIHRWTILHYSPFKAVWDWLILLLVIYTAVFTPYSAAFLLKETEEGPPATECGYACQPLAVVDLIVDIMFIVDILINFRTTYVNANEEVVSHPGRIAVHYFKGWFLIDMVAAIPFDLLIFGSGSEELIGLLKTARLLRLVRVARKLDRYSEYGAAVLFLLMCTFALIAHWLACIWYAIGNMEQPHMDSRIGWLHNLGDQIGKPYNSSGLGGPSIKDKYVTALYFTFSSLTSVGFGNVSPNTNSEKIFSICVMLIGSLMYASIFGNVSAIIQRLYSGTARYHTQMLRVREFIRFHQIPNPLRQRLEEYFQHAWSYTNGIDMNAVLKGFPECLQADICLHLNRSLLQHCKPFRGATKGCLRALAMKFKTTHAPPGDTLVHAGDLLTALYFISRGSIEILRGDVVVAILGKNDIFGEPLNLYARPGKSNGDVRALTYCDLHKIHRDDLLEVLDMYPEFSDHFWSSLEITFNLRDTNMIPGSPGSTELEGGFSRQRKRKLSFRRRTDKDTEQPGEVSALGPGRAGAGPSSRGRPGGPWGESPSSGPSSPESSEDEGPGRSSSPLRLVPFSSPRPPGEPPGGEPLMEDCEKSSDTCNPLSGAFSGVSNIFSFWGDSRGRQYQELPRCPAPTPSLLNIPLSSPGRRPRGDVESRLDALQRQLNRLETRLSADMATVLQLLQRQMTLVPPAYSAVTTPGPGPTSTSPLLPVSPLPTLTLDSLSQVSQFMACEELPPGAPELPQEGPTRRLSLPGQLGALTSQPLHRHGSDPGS

Row | Structure (SMILES) | hERG current change (%, negative = inhibition) at 10uM [%]
1 | COc1ccc(C(=O)COC(=O)Cc2n[nH]c(=O)c3ccccc23)c(OC)c1 | 16.7
2 | Cc1ccc(C(=O)/C=C/Nc2ccccn2)cc1 | -1.05
3 | CCN1CCN(Cc2ccc(NC(=O)c3ccc(C)c(NC(=O)N4CCNC4=O)c3)cc2C(F)(F)F)CC1.O=C(O)C(F)(F)F | 3.66
4 | CN1CCN(Cc2nc3ccccc3n2C)CC1CCO (centres unmarked) | 3.83
5 | CCOc1ccccc1N1CC(C(=O)N2CCc3ccccc3C2)CC1=O (centres unmarked) | -19.4
6 | CCCNC(=O)c1onc(CS(=O)(=O)c2cccc(OC)c2)c1C(=O)NCCC | -12.5
7 | O=C(Nc1ccccc1Cl)C1CCCN(c2ncnc3c2nc2n3CCCCC2)C1 (centres unmarked) | -59.4
8 | COC(=O)c1sc2nc3c(c(-c4cccs4)c2c1N)CCCC3 | 9.57
9 | O=c1c2[nH]c3ccc(Cl)cc3c2ncn1CCN1CCCCC1 | -68
10 | CC1CN(C)C(C)C/C1=N/Oc1ccccc1[N+](=O)[O-].Cl (centres unmarked) | -26.5
11 | COc1ccc(CCN(C)C/C=C/c2ccccc2[N+](=O)[O-])cc1OC | -70.8
12 | Cc1ccc(-c2ccc(S(=O)(=O)N3CC(C)OC(C)C3)cc2)cc1 (centres unmarked) | 18.7
13 | O=C(Nc1ccc(F)c(Cl)c1)NC1CC1 | 13.7
14 | Cc1nc(Nc2nc3c(c(=O)[nH]2)CCC3)nc2ccccc12 | -10.2
15 | CC(=O)c1cccc(CN2CCC(C(=O)Nc3cccc(-c4ccn[nH]4)c3)CC2)c1 | -3.45
16 | CCC(C)(C)n1nnnc1C(c1cc2ccc(OC)cc2[nH]c1=O)N1CCCCC1 (centres unmarked) | -26.3
17 | COc1ccc(Cl)cc1S(=O)(=O)N1CCCC(C(=O)N2CCOCC2)C1 (centres unmarked) | -69.4
18 | Nc1nc(Nc2ccccc2)nc(NC2CCCCC2)c1[N+](=O)[O-] | 18.9
19 | O=C(CSc1cccc[n+]1[O-])Nc1cc(S(=O)(=O)N2CCOCC2)ccc1N1CCOCC1 | 16
20 | Cc1cccc(OCCCC(=O)NNC(=O)c2ccc(F)cc2)c1 | -7.21
21 | COCCCNC(=O)CS(=O)(=O)Cc1nc(-c2cccc(OC)c2)oc1C | 7.73
22 | O=C(O)c1ccc(NC(=O)c2cccc(C(=O)Nc3ccc(C(=O)O)cc3)c2)cc1 | 7.31
23 | CCOC(=O)C1(CCCc2ccccc2)CCN(Cc2ccn[nH]2)CC1 | -73

Row | Structure (SMILES) | hERG current change (%, negative = inhibition) at 10uM [%]
24 | COc1ccc(C(CNC(=O)c2ccc(-c3ccccc3Cl)o2)N2CCOCC2)cc1 (centres unmarked) | -23.7
25 | O=C(CN1CCN(Cc2cccc(F)c2)CC1)NCc1ccccc1 | -10.4
26 | CCOc1ccc(OCC)c(S(=O)(=O)N2CCCCC2)c1 | -12.2
27 | CC(C)=C1C2CCC1C(C(=O)Nc1sc(C)c(-c3ccc(C(C)C)cc3)c1C(N)=O)C2C(=O)O (centres unmarked) | -22.5
28 | O=[N+]([O-])c1ccc(Sc2ccccc2)nc1 | 8.82
29 | CCC1(OC(=O)CN)C(=O)OCc2c1cc1n(c2=O)Cc2cc3ccccc3nc2-1.Cl (centres unmarked) | 8.16
30 | Cc1ccc(CS/C(Nc2ccccc2C)=C(\C#N)C(=O)NCc2ccco2)c(C)c1 | 9.03
31 | CN(C)CCOC(=O)c1cn(Cc2ccccc2)c2ccccc12.Cl | -59.1
32 | CCC1(C)CC(C(N)=S)CCO1 (centres unmarked) | 27.4
33 | CCN(Cc1ccncc1)C(=O)c1ccc(Br)o1 | 1.66
34 | CC(=O)c1cccc(NC(=O)N2C3CCCC2CC(NC(=O)C2CC2)C3)c1 (centres unmarked) | 17.2
35 | COc1ccc(S(=O)(=O)N2c3ccccc3NC(=O)CC2C)cc1 (centres unmarked) | 9.7
36 | O=C(NCCCN1CCCCCC1)C1CC(=O)N(C2CCCC2)C1 (centres unmarked) | 5.99
37 | O=C1N[C@@H](Cc2cn(S(=O)(=O)c3ccccc3)c3ccccc23)C(=O)N[C@H]1Cc1ccccc1 | 14.9
38 | Cc1ccc(C)c(OCCCNC2CCCC2)c1C.O=C(O)C(=O)O | -10.3
39 | O=C(Oc1coc(CSc2ncccn2)cc1=O)c1cccc([N+](=O)[O-])c1 | -81.3
40 | COc1ccc(Cn2nnnc2C(c2cc3cc(C)ccc3[nH]c2=O)N2CCN(C)CC2)cc1 (centres unmarked) | -24.4
41 | Cc1ccc(C(=O)CSc2nnc(-c3ccncc3)n2C)cc1 | -3.2
42 | Cl.NC(=NCc1ccccc1)NC(=O)c1nc(Cl)c(N)nc1N | -54.2
43 | Cc1ccc(C)c(Cn2nnc3c(=O)[nH]c(C4CCCN(C(=O)C5CCC5)C4)nc32)c1 (centres unmarked) | -32.4
44 | COc1ccc(/C=C2/C(=O)NC(=S)N(C3CC3)C2=O)cc1CN1C(=O)c2ccccc2C1=O | -8.62
45 | COc1ccccc1N1CCN(Cc2ccccc2Cl)CC1 | -23.5
46 | COc1ccc(C)cc1NCc1cccc(OC)c1OC | 1.13

Row | Structure (SMILES) | hERG current change (%, negative = inhibition) at 10uM [%]
47 | CC(=O)c1cccc(CN2CCC(C(=O)Nc3ccc(-c4cccc(C)c4)cc3)CC2)c1 | 2.59
48 | Cc1ccc(C(=O)C2CN3CCC2CC3)cc1.Cl (centres unmarked) | -37.4
49 | CC(=O)N1CCN(CC(=O)Nc2ccc(C#N)c(Cl)c2)CC1 | -71.7
50 | O=C(NCc1ccco1)/C(=C\c1ccccc1)NC(=O)c1ccccc1 | 6.85
51 | COCCCNc1nc2c(-c3cccc(C(F)(F)F)c3)nnn2c2ccccc12 | -1.31
52 | Cc1cc(CN(C)C(=O)CC2C(=O)NCCN2Cc2ccc(F)c(F)c2)on1 (centres unmarked) | 31.1
53 | O=C(Cc1cccs1)N1CCN(c2nc(-c3ccc(Cl)cc3)cs2)CC1 | -8.73
54 | Cc1nn(C)c(N)c1-c1ccccc1 | 25.4
55 | O=C(C1CC1)N1CCN(c2ccc(F)cc2)CC1 | 13
56 | CCn1cc(C(=O)NCC2CCCO2)c2cc(OC)c(OC)cc2c1=O (centres unmarked) | 19.4
57 | OCCC1CN(Cc2cccs2)CCN1Cc1ccccc1 (centres unmarked) | -20.9
58 | O=C1c2ccccc2C(=O)N1CCCCN(C(=O)c1cc([N+](=O)[O-])cc([N+](=O)[O-])c1)c1ccc(Cl)cc1 | 5.87
59 | Cc1cc(=O)oc2cc(NC(=O)C3CC(=O)N(Cc4ccccc4)C3)ccc12 (centres unmarked) | 5.29
60 | CN(C)/C=N/c1ncn(-c2ncc(C(F)(F)F)cc2Cl)n1 | 17.5
61 | O=C(OCc1ccc([N+](=O)[O-])cc1)C1CC(=O)N(CCc2ccccc2)C1 (centres unmarked) | -69.4
62 | O=C(Nc1ccc([N+](=O)[O-])cc1)Nc1ccc2c(c1)OCCO2 | 24.6
63 | CN(C)c1ccc(C2CC(=O)NC3=C2C(=O)CC(C)(C)C3)cc1 (centres unmarked) | 1.9
64 | CCOc1ccc(C(=O)NC(=S)Nc2cccnc2)cc1[N+](=O)[O-] | -16.1
65 | CCOCCCn1c(SCC(=O)N(C)C2CCS(=O)(=O)C2)nc2ccccc2c1=O (centres unmarked) | -37.5
66 | CCCCCCCN1CCC(=O)N(CCO)CC1 | -54.3
67 | O=C(CN1CCN(c2cccc(Cl)c2)CC1)NCc1ccccc1 | -15.5
68 | CCCCc1nc(Cl)c(C#N)c2c1CCCC2 | -14.7
69 | O=C(NCCCc1ccncc1)C1CCC(=O)N(Cc2cccc(C(F)(F)F)c2)C1 (centres unmarked) | -18.7

Row | Structure (SMILES) | hERG current change (%, negative = inhibition) at 10uM [%]
70 | COc1cnc(-c2ccccn2)nc1Oc1ccc(C(C)(C)C)cc1 | -2.72
71 | Cc1ccc(C(=O)c2ccccc2C(=O)OCC(=O)NC(C)(C)C)cc1 | -0.829
72 | CCOc1ccc(NC(=O)COC(=O)c2cc([N+](=O)[O-])ccc2N2CCOCC2)cc1 | -43.8
73 | CO/N=C(\C(=O)N[C@@H]1C(=O)N2C(C(=O)[O-])=C(COC(N)=O)CS[C@H]12)c1ccco1.[Na+] | 18.9
74 | Cl.Nc1nonc1C(=O)NCCNCc1ccccc1OCc1ccccc1F | -60.5
75 | Cc1oc(-c2ccccc2)nc1CS(=O)CC(=O)O (centres unmarked) | 10.2
76 | CCc1cc(=O)oc2cc(OCC(=O)N3C[C@H]4C[C@@H](C3)c3cccc(=O)n3C4)c(Cl)cc12 | -3.61
77 | CN1CCN(C(=O)CCn2c(=O)c3cccn3c3cccnc32)CC1 | 8.62
78 | COc1nnc(-c2ccc(C)cc2)c2ccccc12 | 5.93
79 | COc1ccc(-n2c(C)nc3cc(C(=O)N4CCOCC4)ccc32)cc1 | -14.1
80 | COc1ccc(C(=O)CC(=O)C(=O)Nc2cccc(C(C)=O)c2)cc1 | 29.9
81 | Cc1cccc(S(=O)(=O)Nc2ccc(-n3c(C)nc4ccccc4c3=O)cc2)c1 | -55.9
82 | N#Cc1ccccc1OCC(=O)Nc1cccc(S(=O)(=O)N2CCCC2)c1 | 5.17
83 | O=C(N/N=C/c1c(O)n(-c2ccccc2)c(=O)[nH]c1=O)c1ccncc1 | 16.2
84 | CCOc1ccc(NC(=O)C2CCCN(c3c(CC)c(C)nc4ncnn34)C2)cc1 (centres unmarked) | -65.8
85 | O=C(CCSc1ccc(Cl)cc1)NCc1ccncc1 | -32.7
86 | COc1cccc(NC(=O)CN(c2ccc3c(c2)OCO3)S(C)(=O)=O)c1 | 3.07
87 | COc1cc2c(cc1OC)C(C)N(C(=O)Nc1cc(C)cc(C)c1)CC2 (centres unmarked) | 4.95
88 | CN(C)S(=O)(=O)c1ccc(N2CCCC2)c(C(=O)Nc2ccc(F)cc2F)c1 | -33.2
89 | CCn1c(SCc2ccc(Cl)c(Cl)c2)nnc1C(C)NC(=O)c1ccc(OC)cc1 (centres unmarked) | 10
90 | CCn1c(SCC(=O)Nc2nc(C)c(C)s2)nnc1-c1cccs1 | -73.4
91 | O=C(Cc1ccc(S(=O)(=O)N2CCOCC2)s1)N1CCN(S(=O)(=O)c2cccc(Cl)c2)CC1 | -5.33
92 | Cc1ccc2nc(N3CCN(C(=O)c4ccco4)CC3)sc2c1 | -32
